Data: PubChem BioAssay AID2073 (Sanford-Burnham Center for Chemical Genomics, 2009)
The whole screen tested about 290,000 compounds, of which about 570 (0.2%) were called active. Roughly 1% stayed inconclusive and do not appear here. Rule as the data show it: active = inhibition mostly above about 51% (no sharp cut-off); inconclusive = no clear call, values can overlap the other calls; inactive = mostly below about 53%. The entries come from a sample that favours actives as a whole.

Target: Voltage-dependent N-type calcium channel subunit alpha-1B (Homo sapiens) (UniProt Q00975)
Sequence (Q00975 whole entry, looked up): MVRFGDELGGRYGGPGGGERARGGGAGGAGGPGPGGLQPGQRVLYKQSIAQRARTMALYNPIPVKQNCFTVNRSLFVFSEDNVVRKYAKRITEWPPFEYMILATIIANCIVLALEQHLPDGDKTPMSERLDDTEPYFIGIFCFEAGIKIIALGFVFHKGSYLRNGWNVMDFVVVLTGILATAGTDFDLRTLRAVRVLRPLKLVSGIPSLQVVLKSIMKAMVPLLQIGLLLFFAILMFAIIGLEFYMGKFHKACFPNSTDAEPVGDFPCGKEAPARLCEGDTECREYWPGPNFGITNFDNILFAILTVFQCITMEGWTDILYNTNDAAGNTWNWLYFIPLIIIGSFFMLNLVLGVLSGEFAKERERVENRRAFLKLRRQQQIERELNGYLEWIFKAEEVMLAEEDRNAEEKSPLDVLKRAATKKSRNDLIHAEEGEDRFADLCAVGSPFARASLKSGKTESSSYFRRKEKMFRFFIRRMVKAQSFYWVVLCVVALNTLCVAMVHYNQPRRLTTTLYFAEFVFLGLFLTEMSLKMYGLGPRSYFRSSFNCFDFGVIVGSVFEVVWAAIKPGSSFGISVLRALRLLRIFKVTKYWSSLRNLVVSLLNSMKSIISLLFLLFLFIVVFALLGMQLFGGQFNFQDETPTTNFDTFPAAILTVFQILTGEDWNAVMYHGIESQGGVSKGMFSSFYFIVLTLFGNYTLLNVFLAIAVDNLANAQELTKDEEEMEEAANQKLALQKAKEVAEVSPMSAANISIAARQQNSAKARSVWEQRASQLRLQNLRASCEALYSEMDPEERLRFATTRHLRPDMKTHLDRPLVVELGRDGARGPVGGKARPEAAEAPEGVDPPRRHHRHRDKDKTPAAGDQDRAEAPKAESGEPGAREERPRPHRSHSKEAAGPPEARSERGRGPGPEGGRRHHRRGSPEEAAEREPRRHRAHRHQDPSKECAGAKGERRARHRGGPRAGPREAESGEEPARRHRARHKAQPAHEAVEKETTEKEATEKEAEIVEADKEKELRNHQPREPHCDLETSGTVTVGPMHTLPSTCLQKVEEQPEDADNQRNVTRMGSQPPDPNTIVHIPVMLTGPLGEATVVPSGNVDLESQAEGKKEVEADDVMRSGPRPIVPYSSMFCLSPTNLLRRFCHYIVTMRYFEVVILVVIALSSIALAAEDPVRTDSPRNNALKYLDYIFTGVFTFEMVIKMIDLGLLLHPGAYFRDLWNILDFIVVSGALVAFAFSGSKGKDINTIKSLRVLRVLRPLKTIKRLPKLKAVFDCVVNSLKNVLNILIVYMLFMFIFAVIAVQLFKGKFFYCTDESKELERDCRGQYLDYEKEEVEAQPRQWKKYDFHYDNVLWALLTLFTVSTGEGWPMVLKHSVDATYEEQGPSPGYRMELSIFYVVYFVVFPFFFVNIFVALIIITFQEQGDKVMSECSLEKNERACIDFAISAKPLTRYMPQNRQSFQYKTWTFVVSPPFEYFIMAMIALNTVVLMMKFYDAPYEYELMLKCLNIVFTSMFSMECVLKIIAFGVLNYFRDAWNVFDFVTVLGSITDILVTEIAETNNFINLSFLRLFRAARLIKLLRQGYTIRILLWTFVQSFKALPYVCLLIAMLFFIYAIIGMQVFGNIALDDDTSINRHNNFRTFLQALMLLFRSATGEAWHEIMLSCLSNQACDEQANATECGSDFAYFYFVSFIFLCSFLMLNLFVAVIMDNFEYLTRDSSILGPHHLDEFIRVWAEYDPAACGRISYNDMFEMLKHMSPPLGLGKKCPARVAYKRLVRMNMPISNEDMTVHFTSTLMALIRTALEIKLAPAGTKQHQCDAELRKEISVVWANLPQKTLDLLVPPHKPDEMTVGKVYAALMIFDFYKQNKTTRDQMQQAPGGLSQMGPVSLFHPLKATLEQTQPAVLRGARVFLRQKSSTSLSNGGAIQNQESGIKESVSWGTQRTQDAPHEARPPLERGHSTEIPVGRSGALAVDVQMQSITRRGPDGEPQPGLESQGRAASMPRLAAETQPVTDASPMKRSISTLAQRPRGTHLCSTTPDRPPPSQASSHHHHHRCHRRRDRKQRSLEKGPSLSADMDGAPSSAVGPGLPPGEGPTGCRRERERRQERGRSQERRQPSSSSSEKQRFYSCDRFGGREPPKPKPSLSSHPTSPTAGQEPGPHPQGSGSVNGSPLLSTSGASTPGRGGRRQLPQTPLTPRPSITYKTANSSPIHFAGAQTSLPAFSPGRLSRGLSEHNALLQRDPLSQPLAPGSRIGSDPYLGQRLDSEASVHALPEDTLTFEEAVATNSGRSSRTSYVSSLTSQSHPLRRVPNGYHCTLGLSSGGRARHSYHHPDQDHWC
Experiment: disruptors of CaV2.2 binding to Mint1 – biochemical, HTRF (AID 2073)
Details: HTRF protein-protein interaction, Mint1-CaV2.2, at 20 µM, stronger effect = higher value
[1] = measured here: average of repeat tests

CC(C)n1c(=S)[nH]c2c1c(=O)[nH]c(=O)n2C was tested, and the inhibition was -95.1% (inactive).
In the case of CCc1nn2c(=O)cc(COc3ccc(/C=C4\C(=N)N5N=C(C)SC5=NC4=O)cc3)nc2s1, the inhibition is reported as 60% (active).
For Cc1ccc(/C=C(\CCC(=O)O)c2nc3ccccc3s2)cc1[N+](=O)[O-], the inhibition was 7% (inactive).
COC(=O)c1ccc(OCCOc2ccccc2C)cc1 was tested, and the inhibition was 26.5% (inactive).
In the case of CC(C)Oc1ccc(/C=C/C(=O)NCC2COc3ccccc3O2)cc1 (stereo unspecified), the inhibition is reported as -5% (inactive).
For O=C(NCC1CCCO1)/C(=C/c1ccccc1)NC(=O)c1ccccc1 (stereo unspecified), the inhibition was -11.4% (inactive).
In the case of CNC(=S)/N=C(/Nc1ccccc1)c1ccccc1, the inhibition is reported as 59.9% (active).
In the case of O=C(/C=C/c1ccc2c(c1)OCO2)Nc1nc(-c2ccccc2)cs1, the inhibition is reported as 26% (inactive).
With CC(NCC(O)c1ccc([N+](=O)[O-])cc1)C12CC3CC(CC(C3)C1)C2 (stereo unspecified) the inhibition was 0.6% (inactive).
O=C(Cn1c(=O)sc2ccccc21)Nc1ccc(S(=O)(=O)N2CCCCC2)cc1 was tested, and the inhibition was 18% (inactive).
O=[N+]([O-])c1ccc(O)c(C=Nc2cccc3ccccc23)c1 was tested, and the inhibition was -35.1% (inactive).
For O=C(NCCO)c1cccc(Nc2nc(-c3ccccc3)c3cc(Cl)ccc3n2)c1, the inhibition was 11.1% (inactive).
For Cc1ncc(CO)c(/C=N/NC(=S)Nc2ccc(Cl)c(Cl)c2)c1O, the inhibition was 50.4% (inactive) and the inhibition [1] was 30.4%.
In the case of CC(=O)c1sc(NC(=O)CCN2C(=O)c3ccccc3C2=O)nc1C, the inhibition is reported as 14.5% (inactive).
With C=C(C)CSc1[nH]c(=O)cc(C)c1C#N the inhibition was 1.3% (inactive).
Cc1ccc(CNC(=O)c2ccc3c(c2)NC(=O)CS3)cc1 was tested, and the inhibition was -5.9% (inactive).
With NC(=O)c1cc(N2C(=O)C=CC2=O)ccc1Cl the inhibition was 47% (inactive).
Cc1c(CCO)c(=O)n2c([nH]c3ccccc32)c1C#N was tested, and the inhibition was -2.7% (inactive).
With O=S(=O)(Nc1ccncc1)c1cc(Cl)c(Cl)cc1Cl the inhibition was 12.2% (inactive).
For Cc1ccc(-n2nnnc2SCC(=O)Nc2sccc2C#N)cc1, the inhibition was 0% (inactive).
In the case of CC(=O)Sc1nc(-c2ccccc2)[nH]c1S(=O)(=O)c1ccc(C)cc1, the inhibition is reported as 82.4% (active).
In the case of CCOC(=O)C1=C(C)NC(=O)NC1c1ccc(Cl)cc1Cl (stereo unspecified), the inhibition is reported as -3.7% (inactive).
With O=S(=O)(c1ccc(-c2csc(Nc3ccc(Br)cc3)n2)cc1)N1CCCC1 the inhibition was -7.1% (inactive).
With COc1ccccc1CC(=O)Nc1cc(OC)c(NC(=O)c2ccccc2)cc1OC the inhibition was -5.3% (inactive).
CCOCCn1c(=NC(=O)c2cc(Cl)sc2Cl)sc2cc(S(N)(=O)=O)ccc21 was tested, and the inhibition was 53.8% (active).
For Cc1nc(C)c(C(=O)OCC(=O)N2CCN(c3ccccc3)CC2)s1, the inhibition was -4.9% (inactive).
In the case of O=C(Nc1ccc(C2=NCCN2)cc1)c1ccc(Cl)c(C(=O)Nc2ccc(C3=NCCN3)cc2)c1, the inhibition is reported as 36.8% (inactive).
With O=C(Nc1ccc2nc(-c3ccco3)c(-c3ccco3)nc2c1)N1CCCCCC1 the inhibition was 71.2% (active).
With Cc1sc(NC(=O)CN(Cc2ccc(F)cc2)C(=O)C(C)C)c(C(N)=O)c1C the inhibition was -9.6% (inactive).
With COc1ccc(C2CC(=O)N3CN(c4ccccc4F)CSC3=C2C#N)cc1OC (stereo unspecified) the inhibition was 79.9% (inactive) and the inhibition [1] was 38.6%.
In the case of O=C1c2cccc3c(N4CCCCC4)ccc(c23)C(=O)N1CCO, the inhibition is reported as 24.6% (inactive).
For Cc1nn(C)c(C)c1CS(=O)(=O)c1ccccc1, the inhibition was -4% (inactive).
With COc1ccc(CN(C(=O)c2cc(=O)c3cc(C)cc(C)c3o2)C2CCS(=O)(=O)C2)cc1 (stereo unspecified) the inhibition was 0% (inactive).
In the case of CCC(C)(C)n1nnnc1C(c1ccc(Cl)cc1)N1CCN(C)CC1 (stereo unspecified), the inhibition is reported as -3.8% (inactive).
For Cc1ccc(C(=O)N/N=C/c2c(O)ccc3ccccc23)cn1, the inhibition was 14.1% (inactive).
With CCN(CC)CCNC(=O)c1ccc(NC(=O)COc2ccccc2F)cc1 the inhibition was -0.2% (inactive).
For Cn1c(N)c(C(=O)COC(=O)c2cc(-c3ccco3)nc3ccccc23)c(=O)n(Cc2ccccc2)c1=O, the inhibition was 58.1% (active).
In the case of Cc1ccc(Nc2nc(-c3ccc(S(=O)(=O)N4CCCC4)cc3)cs2)cc1C, the inhibition is reported as 36.3% (inactive).
In the case of CC(C)(C)NC(=O)CN(C(=O)C1(C)CC(=O)N=C2C=CC=CN21)C1CCCC1 (stereo unspecified), the inhibition is reported as 9.2% (inactive).
In the case of C[C@H]1[C@H](C)CC[C@]2(C)CC[C@]3(C)C(=CC[C@@H]4[C@@]5(C)CC[C@@H](O)[C@](C)(C(=O)O)[C@@H]5CC[C@]43C)[C@H]12, the inhibition is reported as 77% (active).
With O=C(N/N=C/c1ccc([N+](=O)[O-])o1)c1cc(-c2ccc(-c3ccccc3)cc2)nc2ccccc12 the inhibition was 59.1% (active).
CCCOC(=O)/C(=C\C=C\c1ccccc1)NC(=O)c1ccccc1 was tested, and the inhibition was -6.3% (inactive).
With Cc1ccc(N2C(=O)C3C4CC(=O)C(c5ccccc54)C3C2=O)cc1C (stereo unspecified) the inhibition was -1.5% (inactive).
For Nc1ccc2nc(-c3cccc(-c4nc5ccc(N)cc5[nH]4)c3)[nH]c2c1, the inhibition was 46.7% (inactive).
In the case of COc1ccc(-c2cc(-c3ccco3)[nH]c(=O)c2C#N)cc1, the inhibition is reported as 24.8% (inactive).
O=c1cc2oc3cc(O)c(O)cc3c(-c3ccccc3O)c-2cc1O was tested, and the inhibition was 68.3% (active).
For CCCN(CCC)CCCNC(=O)C1CCN(S(=O)(=O)c2cccc3nsnc23)CC1, the inhibition was -0.6% (inactive).
O=C(Nc1nc(-c2ccco2)c(-c2ccco2)s1)C1CC(=O)N(c2ccc3c(c2)OCCO3)C1 (stereo unspecified) was tested, and the inhibition was 66.7% (active).
O=C1NN(c2ccccc2)C(=O)/C1=C\c1ccc(-c2cc([N+](=O)[O-])ccc2O)o1 was tested, and the inhibition was 31.4% (inactive).
For O=C(O)c1cc(-c2ccco2)nc2ccccc12, the inhibition was -11.5% (inactive).
For O=C(CN1CCOCC1)Nc1cccc(S(=O)(=O)N2CCCCCC2)c1, the inhibition was -5.9% (inactive).
For COc1ccc(NC(=O)C2=C(C)NC(=O)NC2c2ccccc2[N+](=O)[O-])cc1 (stereo unspecified), the inhibition was -2.6% (inactive).
In the case of CCn1ncc(C2=NOC(C(=O)N3CCC(C(N)=O)CC3)C2)c1C (stereo unspecified), the inhibition is reported as 2.8% (inactive).
Cc1cc(C)c(C#N)c(N2CCN(S(=O)(=O)Cc3ccccc3)CC2)n1 was tested, and the inhibition was 1% (inactive).
C[C@H]1[C@H](C)CC[C@]2(C(=O)O)CC[C@]3(C)C(=CC[C@@H]4[C@@]5(C)C[C@@H](O)[C@H](O)C(C)(C)[C@@H]5CC[C@]43C)[C@H]12 was tested, and the inhibition was 45.4% (inactive).
CCOc1cccc(NC(=O)c2cccc(F)c2)c1 was tested, and the inhibition was 2.7% (inactive).
CCOc1cc(C(c2c(C)[nH][nH]c2=O)c2c(C)[nH][nH]c2=O)cc(Br)c1OC was tested, and the inhibition was 5.6% (inactive).
With CS(=O)(=O)C1=NSC2=NC(=O)/C(=C\c3cccn3-c3ccccc3Cl)C(=N)N21 the inhibition was 68.7% (active).
In the case of Cc1ccc(Nc2nc(-c3c(C)nc4ncccn34)cs2)cc1, the inhibition is reported as 7.5% (inactive).
With O=C(NCc1ccc(F)cc1)C1CCCN1C(=O)Nc1cccc(F)c1 (stereo unspecified) the inhibition was 8.7% (inactive).
For O=C(c1cccs1)N1CCN=C1SCc1cccnc1, the inhibition was -1.3% (inactive).
For CCn1c(O)c(/C=C/C=C/C=Nc2ccccc2)sc1=S, the inhibition was 1.5% (inactive).
For O=C(CSc1nc2ccccc2c(=O)[nH]1)Nc1ccccc1O, the inhibition was -8.6% (inactive).
For CC(C)c1ccc(C2NC(=S)NC3=C2C(=O)CC(C)(C)C3)cc1 (stereo unspecified), the inhibition was -9.1% (inactive).
N/C(=N\C(=S)Nc1ccccc1)c1ccccc1 was tested, and the inhibition was 5.2% (inactive).
In the case of Cc1ccc(N=C2NC(=O)/C(=C\c3ccco3)S2)cc1, the inhibition is reported as 58.4% (inactive) and the inhibition [1] is reported as 6.9%.
With CCn1cc(C(=O)O)c(=O)c2cc(F)c(N3CCN(C(=S)NC(=O)c4ccccc4)CC3)cc21 the inhibition was -5.6% (inactive).
In the case of COc1ccc2nc(-c3ccccc3)[nH]c2c1, the inhibition is reported as 11.7% (inactive).
In the case of COc1cc(OC)cc(-c2nnc(Nc3nc4c(F)cccc4s3)o2)c1, the inhibition is reported as 56.7% (active).
In the case of COc1cccc(CNC(=O)CSc2nnc3c(n2)[nH]c2ccc(OC)cc23)c1, the inhibition is reported as 5.3% (inactive).
O=c1c2c([N+](=O)[O-])cc([N+](=O)[O-])cc2sn1Cc1ccccc1 was tested, and the inhibition was 43.2% (inactive).
CC1(C)CC2CC(C)(CN2C(=S)Nc2ccccc2)C1 (stereo unspecified) was tested, and the inhibition was 12.7% (inactive).
For CC(=O)c1sc2nc(CSc3nncn3C)[nH]c(=O)c2c1C, the inhibition was 22.1% (inactive).
For Cc1ccc2oc(-c3ccc(NC(=O)c4ccc5c(c4)OCO5)cc3)nc2c1, the inhibition was 6.7% (inactive).
In the case of O=C(CSc1nnc(SCc2ccccc2)s1)N/N=C/C=C\c1ccco1, the inhibition is reported as 79.7% (inactive) and the inhibition [1] is reported as 18.4%.
For Cn1c(=S)[nH]c(=O)c2ncc(=O)[nH]c21, the inhibition was -1.9% (inactive).
In the case of CCCCc1cc(=O)oc2cc(OCC(=O)N3CCC(C(N)=O)CC3)ccc12, the inhibition is reported as 8.7% (inactive).
With Cc1ccc(NC(=O)c2cc(N3C(=O)C=CC3=O)ccc2N2CCOCC2)cc1Cl the inhibition was -7.4% (inactive).
In the case of C=CCn1c(SCC(=O)NCC2CCCO2)nc2scc(-c3ccco3)c2c1=O (stereo unspecified), the inhibition is reported as 33% (inactive).
O=C1NC(=O)/C(=C\c2ccc(N3CCOCC3)o2)N1 was tested, and the inhibition was 71.7% (active).
With COc1ccc(Br)cc1C1CC(=O)N2CN(C)CSC2=C1C#N (stereo unspecified) the inhibition was 87.7% (inactive) and the inhibition [1] was 25.1%.
COc1cc(CNc2ccc3[nH]c(=O)[nH]c3c2)ccc1OCC(=O)NC(C)(C)C was tested, and the inhibition was 43.9% (inactive).
With Clc1ccc(N=c2ssnc2Cl)nc1 the inhibition was 38.2% (inactive).
With CCOC(=O)C1=C(O)c2ccccc2C(=O)/C1=C\c1ccc(CC)cc1 the inhibition was 54.8% (active).
CCc1cccc(CC)c1NC(=O)c1cccc(N)c1 was tested, and the inhibition was 2.5% (inactive).
With O=[N+]([O-])c1ccc(/C=N\NS(=O)(=O)c2ccc(F)cc2)o1 the inhibition was -7% (inactive).
